# Laboratory results reported in PubChem BioAssay (Tox21).
# “And” between values parts separate entries of the source, which are not always exact repeats. Equal entries are not always repeated. Results filed as inconclusive are left out. Entries that show only a call come without a potency. Where a structure was tested more than once in an assay, its records may differ in their call. The source made the active and inactive calls. Unless noted, the call rests on the fitted dose curve; in most records, active means well fitted curve in the direction sought with a large enough effect in the repeat runs; inconclusive means weak or mixed curves; inactive means no such curve, though single readings can be large; an effect the other way counts as inactive or inconclusive.
# How the values were obtained:
# [1] = qHTS assay for small molecule agonists of the p53 signaling pathway (AID 651631; calls by dose curve; further: nearly all actives have a fitted effect of over 15% in size; further: potency means the concentration at half of the fitted maximal effect)
# How it was run: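 Readout was fluorescence from the LiveBLAzer FRET substrate, applied for 2 h at room temperature after 16 h compound exposure at 37 °C. Cells were the p53RE-bla HCT-116 line, with beta-lactamase driven by p53 response elements.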
# [2] = qHTS assay for small molecules that induce genotoxicity in human embryonic kidney cells expressing luciferase-tagged ATAD5 (AID 651632); further: nearly all actives have a fitted effect of over 15% in size; further: potency means the concentration at half of the fitted maximal effect
# How it was run: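 Genotoxicity read-out via ATAD5-luciferase: HEK293T cells, 16 hr compound incubation at 37C, Amplite detection.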
# [3] = qHTS assay for small molecule agonists of the p53 signaling pathway - cell viability (AID 651633; calls by dose curve; further: nearly all actives have a fitted effect of over 30% in size; further: potency means the concentration at half of the fitted maximal effect)
# How it was run: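 p53RE-bla cells, seeded at 4,000 per well and rested 5 h at 37 C/5% CO2, received compounds in DMSO for 16 h at 37 C. CellTiter-Glo was then added, and luminescence was read after 30 min at room temperature to gauge cytotoxicity.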
# [4] = qHTS assay for small molecules that induce genotoxicity in human embryonic kidney cells expressing luciferase-tagged ATAD5 - cell viability (AID 651634; calls by dose curve; further: nearly all actives have a fitted effect of over 25% in size; further: potency means the concentration at half of the fitted maximal effect)
# How it was run: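 Live-cell protease activity (CellTiter-Fluor, fluorescence) indicates viability. HEK293T cells with luciferase-tagged ATAD5; 15.5 hr compound treatment at 37C.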
# [5] = qHTS assay for small molecule disruptors of the mitochondrial membrane potential - cell viability (AID 720634; calls by dose curve; further: nearly all actives have a fitted effect of over 20% in size; further: potency means the concentration at half of the fitted maximal effect)
# How it was run: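 Human hepatoma HepG2 cells were treated for 1 hr with test chemicals, then given m-MPI dye and CellTiter-Glo. Cell viability reflects luminescence proportional to cellular ATP.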
# [6] = qHTS assay to test for compound auto fluorescence at 590 nm (red) in HepG2 cells (AID 720674)
# How it was run: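 Intrinsic compound fluorescence in the red window (Ex/Em 540/590 nm) is measured in attached HepG2 cells exposed for 1 hr, DMSO vehicle as baseline, benchmarked to Rose Bengal sodium.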
# [7] = qHTS assay to test for compound auto fluorescence at 535 nm (green) in HepG2 cells (AID 720675)
# [8] = qHTS assay to test for compound auto fluorescence at 460 nm (blue) in HEK293 cells (AID 720678); further: potency means the concentration at half of the fitted maximal effect
# How it was run: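 Intrinsic compound fluorescence is recorded in live HEK293 cultures after overnight incubation at 37C, 5% CO2, using excitation 405 nm and emission 460 nm. Values are referenced to triamterene.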
# [9] = qHTS assay to test for compound auto fluorescence at 590 nm (red) in HEK293 cells (AID 720679)
# How it was run: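 Red autofluorescence, HEK293 cells: 2,000 cells/well; attach 4-5 hr 37C; add 23 nL cpd or DMSO; incubate o/n 37C 5% CO2; read Ex540/Em590; Rose Bengal sodium reference.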
# [10] = qHTS assay for small molecule disruptors of the mitochondrial membrane potential (AID 720635); further: potency means the concentration at half of the fitted maximal effect
# How it was run: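 HepG2 cells (2,000/well) attached overnight at 37C, then took compound for 1 hr at 37C, 5% CO2. Mito-MPS dye was added for 30 min; fluorescence was read at 490/535 nm (monomers) and 540/590 nm (aggregates).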
# Tags describe the fitted curve by direction and shape or compound fluorescence and quenching.
Structure (SMILES),Potency [1],Potency [2],Potency [3],Potency [4],Potency [5],outcome [6],outcome [7],Potency [8],outcome [9],Potency [10]
NNC(=O)c1ccccc1,inactive,inactive,inactive,inactive,inactive,inactive,inactive,inactive,inactive,
COc1cc(N)c(Cl)cc1C(=O)NC1CN2CCC1CC2 (stereo not drawn),inactive,inactive,inactive,inactive,inactive,inactive,inactive,inactive,inactive,inactive
CC(=O)OC1(c2ccccc2)CCN(CCc2ccccc2)CC1,inactive,inactive,inactive,inactive,inactive,inactive,inactive,inactive,inactive,
C[C@]12CC[C@@H]3c4ccc(OC(=O)N(CCCl)CCCl)cc4CC[C@H]3[C@@H]1CC[C@@H]2O,21.1 µM (active),inactive,inactive,inactive,inactive,inactive,inactive,inactive,inactive,inactive
CC(C)CC(C)N (stereo not drawn),inactive,inactive,inactive,inactive,inactive,inactive,inactive,inactive,inactive,inactive
c1ccc2cc3c(cc2c1)-c1cccc2cccc-3c12,1.7 µM (active),inactive,inactive,inactive,inactive,inactive,inactive,3.55 µM [fluorescent] (active),inactive,
CC(=O)/C=C/c1ccc2c(c1)OCO2,30.8 µM (active),inactive,inactive,inactive,inactive,inactive,inactive,inactive,inactive,inactive
Oc1ccc(C(c2ccc(O)cc2)(C(F)(F)F)C(F)(F)F)cc1,60.8 µM (active) and 54.5 µM (active),inactive,68.2 µM (active) and 43.3 µM (active),inactive,inactive,inactive,inactive,inactive,inactive,2.72 µM (active) and 4.86 µM (active)
[CH3][Hg][Cl],30.5 µM (active),4.84 µM (active),24.3 µM (active),27.2 µM (active),27.2 µM (active),inactive,inactive,inactive,inactive,19.3 µM (active)
O=C(CCl)C(Cl)Cl,13.8 µM (active),inactive,inactive,55 µM (active),49 µM (active),inactive,inactive,inactive,inactive,61.7 µM (active)
Cc1cc(C(C)(C)c2cc(C)c(O)c(C)c2)cc(C)c1O,29.6 µM (active),inactive,59.1 µM (active),inactive,29.6 µM (active),inactive,inactive,inactive,inactive,18.7 µM (active)
O=C1NCN(c2ccccc2)C12CCN(CC1COc3ccccc3O1)CC2 (stereo not drawn),inactive,inactive,inactive,inactive,inactive,inactive,inactive,inactive,inactive,inactive
CC(C)(C)OO,inactive,inactive,inactive,inactive,inactive,inactive,inactive,inactive,inactive,inactive
Cn1cc(C2=C(c3cn(C4CCN(Cc5ccccn5)CC4)c4ccccc34)C(=O)NC2=O)c2ccccc21,7.5 µM (active),inactive,inactive,inactive,inactive,inactive,inactive,inactive,inactive,inactive
CCCN(CC)CC1COC2(CCC(C(C)(C)C)CC2)O1 (stereo not drawn),inactive,inactive,inactive,inactive,inactive,inactive,inactive,inactive,inactive,
CCCCCCCCCBr,inactive,inactive,inactive,inactive,inactive,inactive,inactive,inactive,inactive,
CNC(C)Cc1ccc2c(c1)OCO2 (stereo not drawn),inactive,inactive,inactive,inactive,inactive,inactive,inactive,,inactive,inactive
C1CCC2CCCCC2C1 (stereo not drawn),inactive,inactive,inactive,inactive,inactive,inactive,inactive,inactive,inactive,
COC(=O)N(C(=O)N1CO[C@@]2(C(=O)OC)Cc3cc(Cl)ccc3C2=N1)c1ccc(OC(F)(F)F)cc1,46.9 µM (active),inactive,inactive,inactive,3.32 µM (active),inactive,inactive,inactive,inactive,13.2 µM (active)
CN(C)[C@@H]1C(=O)C(C(N)=O)=C(O)[C@@]2(O)C(=O)C3=C(O)c4c(O)ccc(Cl)c4[C@@](C)(O)[C@H]3C[C@@H]12,inactive,inactive,inactive,inactive,inactive,inactive,inactive,inactive,inactive,inactive
CC(C)OS(C)(=O)=O,inactive,inactive,inactive,inactive,inactive,inactive,inactive,inactive,inactive,

Structure (SMILES),Potency [1],Potency [2],Potency [3],Potency [4],Potency [5],outcome [6],outcome [7],Potency [8],outcome [9],Potency [10]
CN(C)CCc1c[nH]c2cccc(O)c12,inactive,inactive,inactive,inactive,inactive,inactive,inactive,inactive,inactive,inactive
FC(Cl)(Cl)Cl,inactive,inactive,inactive,inactive,inactive,inactive,inactive,inactive,inactive,
ClC(Cl)=C(Cl)Cl,inactive,inactive,inactive,inactive,inactive,inactive,inactive,,inactive,
CCCCCCCCCCCCCN1CC(C)OC(C)C1 (stereo not drawn),inactive,inactive,inactive,inactive,inactive,inactive,inactive,inactive,inactive,
COc1ccc(/C(=C/C(=O)N2CCOCC2)c2ccc(Cl)cc2)cc1OC,inactive,inactive,inactive,inactive,inactive,inactive,inactive,inactive,inactive,
CCOC(=O)OC1=C(c2cc(C)ccc2C)C(=O)NC12CCC(OC)CC2 (stereo not drawn),68.5 µM (active),inactive,inactive,inactive,10.9 µM (active),inactive,inactive,inactive,inactive,21.7 µM (active)
CCCN(CCC)CCc1c[nH]c2ccccc12,inactive,inactive,inactive,inactive,inactive,inactive,inactive,inactive,inactive,
CC(=O)O[C@H]1CC[C@@]2(C)C(=CC[C@@H]3[C@@H]2CC[C@]2(C)C(=O)CC[C@@H]32)C1,inactive,inactive,inactive,inactive,inactive,inactive,inactive,inactive,inactive,inactive and 54.5 µM (active)
CN(C)CCc1c[nH]c2ccc(O)cc12,inactive,inactive,inactive,inactive,inactive,inactive,inactive,inactive,inactive,inactive
CCN,inactive,inactive,inactive,inactive,inactive,inactive,inactive,inactive,inactive,inactive
CC(C)CCCCCOC(=O)c1ccccc1C(=O)OCCCCCC(C)C,inactive,inactive,inactive,inactive,inactive,inactive,inactive,inactive,inactive,
CC(c1ccc(O)cc1)c1ccc(O)cc1,inactive,inactive,inactive,inactive,inactive,inactive,inactive,inactive,inactive,25.6 µM (active)
CC(C)OC(=S)S,inactive,inactive,inactive,inactive,inactive,inactive,inactive,inactive,inactive,
FC(F)(F)c1cccc(C2=CCN(CCc3ccc4ccccc4c3)CC2)c1,inactive,inactive,inactive,inactive,inactive,inactive,inactive,inactive,inactive,
O=CC(Br)(Br)Br,13.6 µM (active),9.66 µM (active),inactive,30.5 µM (active),,inactive,inactive,inactive,inactive,30.5 µM (active)
CCCCCCCCCCCCCCCC[n+]1ccccc1,26.6 µM (active) and 71.7 µM (active),inactive,67.6 µM (active) [middle of 4 runs],63.9 µM (active) and 48.6 µM (active),63.9 µM (active) and 60.3 µM (active),inactive,inactive,inactive,inactive,24.3 µM (active) [middle of 4 runs]
O=C(O)c1cc[c]([Hg][Cl])cc1,61.1 µM (active),,,,inactive,inactive,inactive,,inactive,
CCOC(=O)C1(c2ccccc2)CCN(CCC(C#N)(c2ccccc2)c2ccccc2)CC1,3.76 µM (active) and 26.6 µM (active),inactive,1.88 µM (active) and 9.44 µM (active),inactive,,inactive,inactive,inactive,inactive,13.3 µM (active) and 26.6 µM (active)
N#CSCSC#N,5.57 µM (active) and 10.8 µM (active),19.8 µM (active) and 30.3 µM (active),62.5 µM (active) and 60.5 µM (active),,,inactive,inactive,inactive,inactive,62.5 µM (active) and 48.1 µM (active)
CCCCCCCCCCCCCC[P+](CCCCCC)(CCCCCC)CCCCCC (tested in a mixture with another compound),,inactive,15.4 µM (active),21.7 µM (active),24.3 µM (active),inactive,inactive,inactive,inactive,0.243 µM (active)
